The target of test [1] is Ferritin light chain (Equus caballus) (UniProt P02791). The test can be described thus: qHTS Validation Assay for Identification of Novel General Anesthetics (AID 2323). Further: series mostly up to about 77 µM. The gist of the method:
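10 uM horse-spleen apoferritin + 1-AMA (50% saturated, PBS); cpd pin-transferred, 10 min RT. Ex 380/Em 535 nm endpoint. Activity normalized between free 1-AMA and 1-AMA/apoferritin; 4-parameter Hill fit of concentration-response.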

Test [2] can be described thus: Cytometric Cell-Based qHTS for Inhibitors of the mTORC1 Signaling Pathway in MEF (Tsc2-/-, p53-/-) Cells (AID 2660).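 Further: Tsc2 and p53 null MEFs carrying empty vector with compound for 24 h; percent of cells above a phospho-rpS6 to PI ratio cutoff in each well; series mostly up to about 38 µM.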 The gist of the method: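 Immunofluorescence qHTS of rpS6 Ser235/236 phosphorylation: MEFs (Tsc2-/-, p53-/-) treated 24 h, 37 C, in DMEM + 10% FBS. Alexa-488 signal normalized to PI count, referenced to rapamycin (7.5 nM) and DMSO; PI cell number recorded for viability.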

Test [3] in a line: High Content Imaging Cell-Based qHTS for Inhibitors of the mTORC1 Signaling Pathway in MEF (Tsc2-/-, p53-/-) Cells (AID 2666).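 Further: percent of cells scored positive for phospho-rpS6 Ser235/236 immunostaining by imaging.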 Summed up:
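MEF Tsc2-/- p53-/- (empty vector), DMEM/10% FBS; cpd 24 h 37 °C; PFA fix, Alexa-488 p-rpS6 S235/236 Ab, Hoechst; imaged; rapamycin-defined inhibition; % positive cells/well.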

A short description of test [4]: High Content Imaging Cell-Based qHTS for Inhibitors of the mTORC1 Signaling Pathway in MEF Cells (AID 2667).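 Further: Tsc2-/- p53-/- MEFs stably re-expressing wild-type Tsc2 exposed 24 h; series mostly up to about 38 µM.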 Summed up:
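Read-out is the share of phospho-rpS6-positive cells per well, from Hoechst-normalized Alexa-488 Ser235/236 staining imaged on IN Cell. Cells: WT Tsc2-expressing Tsc2-/-, p53-/- MEFs exposed to compound for 24 hrs.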

A short description of test [5]: Cytometry Cell-Based qHTS for Inhibitors of the mTORC1 Signaling Pathway in MEF cells (AID 2668).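 Further: Tsc2-/- p53-/- mouse embryonic fibroblasts stably re-expressing wild-type Tsc2; percent cells positive for phospho-rpS6 Ser235/236 relative to propidium iodide stain; series mostly up to about 38 µM.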 The gist of the method: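 Read-out: phospho-rpS6 Ser235/236 immunofluorescence normalized to propidium iodide intensity, scored as % active cells against a rapamycin (7.5 nM) threshold. Cells: Tsc2-/-, p53-/- MEFs stably expressing WT Tsc2, compound-treated 24 hrs at 37 degree Celsius.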

Test [6] is described as follows: Validation screen for small molecules that induce DNA re-replication in MCF 10A normal breast cells (AID 463097). Further: nearly all actives have a fitted effect of over 60% in size. Summed up: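 250 MCF 10A cells/well; compound pin-transferred; 48 hr, 37 C, 5% CO2; Hoechst 40 min; imaged 405/500-530 nm. Hits = more high-intensity nuclei.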
The target in test [7] is Ubiquitin carboxyl-terminal hydrolase 2 (Homo sapiens) (UniProt O75604). The test is described as follows: qHTS Validation Assay for Inhibitors of Ubiquitin-specific Protease USP2a Using CHOP2 as the Reporter (AID 463106). The gist of the method:
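Fluorescence read-out at Ex 485nm/Em 531nm after 60min RT, following addition of 25nM Ub-CHOP2 plus 25nM reporter substrate to USP2 core (10nM) pretreated 30min with compound. Data normalized to NEM full inhibition; concentration-response curves fitted.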

In test [8] the target is Tumor susceptibility gene 101 protein (Homo sapiens) (UniProt Q99816). The test is described as follows: qHTS Validation Assay for Iinhibitors of HIV-1 Budding by Blocking the Interaction of PTAP/TSG101 (AID 485342; calls by dose curve). Summed up: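 FP read-out: FITC-PTAP peptide, 50 nM final, binding Tsg101 binding domain, 10 uM final; 20 min r.t.; 10 mM HEPES pH 7.5, 0.15 M NaCl, 0.01% Tween 20, 3 mM EDTA, 0.1 mM TCEP.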

Test [9] in a line: qHTS Validation Assay to Find Inhibitors of Chronic Active B-Cell Receptor Signaling (AID 485345; active means well fitted curve in the direction sought with a large enough effect in the main read-out, with a control signal flat, not every such curve was filed as active). Summed up: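 TMD8 ABC-DLBCL cells stably carrying doxycycline-inducible IkappaBalpha–green luciferase fusion plus unfused red luciferase; compounds 46 uM to 3 nM, 4 h at 37C with doxycycline. Corrected green/red luminescence ratio normalized to 10 uM MG-132 and basal cell wells; curves fitted.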

The nature of test [10]: Quantitative high throughput screen for delayed death inhibitors of the malarial parasite plastid, 96 hour incubation (AID 488745). Further: nearly all actives have a fitted effect of over 70% in size. Further: potency means the concentration at half of the fitted maximal effect. Summed up:
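Decreased firefly luciferase luminescence indicates inhibited growth of reporter-integrated P. falciparum after two generations (96 h, 37 C, 5% CO2). Infected erythrocytes at 0.1% parasitemia, 2% hematocrit, in Albumax-supplemented RPMI 1640.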

For test [11], the target named is Thioredoxin reductase 1, cytoplasmic (Rattus norvegicus) (UniProt O89049). The test is described as follows: qHTS Assay for Inhibitors of Mammalian Selenoprotein Thioredoxin Reductase 1 (TrxR1) (AID 488773).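 Further: drop in NADPH fluorescence over an 8 min run after selenite addition; series mostly up to about 57 µM; nearly all actives have a fitted effect of over 40% in size.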 As to conditions: Potency: inhibition. The gist of the method: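 Inhibition is scored from the loss of NADPH fluorescence between first and last reads of an 8-min kinetic run. Selenite (400 uM) was the substrate, added after 15 min compound preincubation at room temperature.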

Test [12] addresses Flap endonuclease 1 (Homo sapiens) (UniProt P39748). The test is described as follows: qHTS Validation Assay for the Inhibitors of Human Flap endonuclease 1 (FEN1) (AID 488816). The gist of the method:
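Enzyme reagent 10 nM; cpds pinned; 15 min RT preinc.; substrate 50 nM final; reads t=0 and 15 min; no-enzyme buffer wells as neg. control; normalized data, 4-parameter Hill fit.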

For test [13], the target named is M-phase phosphoprotein 8 (Homo sapiens) (UniProt Q99549). The test can be described thus: qHTS Validation Assay for Inhibitors for MPP8 Chromodomain Interactions with Methylated Histone Tails (AID 488949).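 Further: AlphaScreen signal from MPP8 chromodomain bound to biotinylated H3K9me3 peptide; top concentration of the series differs between compounds; nearly all actives have a fitted effect of over 55% in size.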 Summed up: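 AlphaScreen read-out: streptavidin donor and nickel chelate acceptor beads (final 10 ug/mL), 30 min in the dark at RT. Complex of 50 nM MPP8 and 50 nM b-H3(1-18)K9me3 peptide had been exposed to compounds for 30 min beforehand.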

In test [14] the target is RecQ-like DNA helicase BLM (Homo sapiens) (UniProt P54132). The test can be described thus: qHTS Validation Assay for Inhibitors of Bloom's syndrome helicase (BLM) (AID 2364). Summed up:
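50 nM BLM preincubated 15 min at room temperature with compound in pH 8.0 Tris buffer containing 2.5 ug/ml poly(dI-dC); started with 200 nM TAMRA/BHQ-2 forked duplex and 2 mM ATP (final). Unwinding read as TAMRA fluorescence increase, two reads 2 h apart.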

In test [15] the target is Beta-2 adrenergic receptor (Homo sapiens) (UniProt P07550). The test can be described thus: qHTS validation assay of beta-arrestin-biased ligands of beta2-adrenergic receptor (AID 485366). The gist of the method: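 Agonism was measured as beta-arrestin recruitment to recombinant beta2-AR, releasing tTA to drive luciferase. Cells were exposed for 18 hr at 37 degrees C to a series up to 46 microM. %Activity from corrected luminescence gave concentration-response curves.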

Test [16] has as its target Thioredoxin reductase 1, cytoplasmic (Rattus norvegicus) (UniProt O89049). The test is described as follows: qHTS Assay for Substrates of Mammalian Selenoprotein Thioredoxin Reductase 1 (TrxR1) (AID 488772).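 Further: series mostly up to about 57 µM; a drop in NADPH fluorescence below the no-compound background marks a TrxR1 substrate.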 The gist of the method: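 In this dual-purpose format, potential substrates are identified from the first fluorescence read after selenite addition, not from the 8-minute delta. Rat enzyme is preincubated with NADPH and then with compound at ~22 deg C.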

Test [17] has as its target DNA polymerase III PolC-type (Bacillus subtilis (strain 168)) (UniProt P13267). The test is described as follows: qHTS Validation Assay for the Inhibitors of DNA Replication in Gram-Positive Bacteria (AID 485295).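 Further: reconstituted holoenzyme with PolC plus beta clamp SSB and primase; PicoGreen fluorescence of double-stranded DNA made on primed circular M13 template; series mostly up to about 57 µM.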 Summed up:
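PicoGreen fluorescence (ex 480–485/em 535–540 nm) reports dsDNA synthesized on ssM13Gori template with dNTPs/NTPs. Enzyme: holoenzyme rebuilt from purified PolC, beta subunit, SSB and primase. Compound preincubated before substrate addition; RT throughout.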

The nature of test [18]: Quantitative high throughput screen for delayed death inhibitors of the malarial parasite plastid, 48 hour incubation (AID 488752). Further: nearly all actives have a fitted effect of over 65% in size. Summed up: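 One-generation (48 h) growth assay: a decrease in luciferase signal from an integrated reporter in P. falciparum-infected red cells (0.1% parasitemia, 2% hematocrit) after compound exposure at 37 C indicates parasite inhibition.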

Inconclusive results are not listed. The source made the active and inactive calls. Unless noted, the call rests on the fitted dose curve; in most records, active means well fitted curve in the direction sought with a large enough effect; inconclusive means small, poorly fitted or top-dose-only effect, or another doubt; inactive means no such curve, though single readings can be large; an effect the other way counts as inactive or inconclusive.

Beta-2 adrenergic receptor (Homo sapiens), sequence (P07550 whole entry, looked up): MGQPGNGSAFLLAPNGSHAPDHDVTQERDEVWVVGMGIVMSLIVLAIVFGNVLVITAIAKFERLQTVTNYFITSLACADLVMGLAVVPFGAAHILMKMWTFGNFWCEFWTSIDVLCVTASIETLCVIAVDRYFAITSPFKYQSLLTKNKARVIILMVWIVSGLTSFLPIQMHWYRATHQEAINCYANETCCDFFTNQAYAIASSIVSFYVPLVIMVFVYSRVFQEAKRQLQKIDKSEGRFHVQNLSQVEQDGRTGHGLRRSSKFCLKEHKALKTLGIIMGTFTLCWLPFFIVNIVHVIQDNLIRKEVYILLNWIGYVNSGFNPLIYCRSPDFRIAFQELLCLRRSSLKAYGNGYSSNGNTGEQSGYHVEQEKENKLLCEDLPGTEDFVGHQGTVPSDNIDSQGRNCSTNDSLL
Tumor susceptibility gene 101 protein (Homo sapiens), sequence (Q99816 whole entry, looked up, the tested form may be a part): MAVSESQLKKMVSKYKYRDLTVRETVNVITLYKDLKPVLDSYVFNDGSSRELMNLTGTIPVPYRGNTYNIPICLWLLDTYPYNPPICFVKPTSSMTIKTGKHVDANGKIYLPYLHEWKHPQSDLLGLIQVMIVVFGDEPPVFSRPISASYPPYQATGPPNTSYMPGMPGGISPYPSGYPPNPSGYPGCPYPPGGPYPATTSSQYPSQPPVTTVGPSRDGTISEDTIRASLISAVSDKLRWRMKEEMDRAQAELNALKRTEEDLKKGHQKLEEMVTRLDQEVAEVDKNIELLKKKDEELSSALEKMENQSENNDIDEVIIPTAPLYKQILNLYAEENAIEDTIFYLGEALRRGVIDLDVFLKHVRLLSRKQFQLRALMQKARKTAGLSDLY
RecQ-like DNA helicase BLM (Homo sapiens), sequence (P54132 whole entry, looked up): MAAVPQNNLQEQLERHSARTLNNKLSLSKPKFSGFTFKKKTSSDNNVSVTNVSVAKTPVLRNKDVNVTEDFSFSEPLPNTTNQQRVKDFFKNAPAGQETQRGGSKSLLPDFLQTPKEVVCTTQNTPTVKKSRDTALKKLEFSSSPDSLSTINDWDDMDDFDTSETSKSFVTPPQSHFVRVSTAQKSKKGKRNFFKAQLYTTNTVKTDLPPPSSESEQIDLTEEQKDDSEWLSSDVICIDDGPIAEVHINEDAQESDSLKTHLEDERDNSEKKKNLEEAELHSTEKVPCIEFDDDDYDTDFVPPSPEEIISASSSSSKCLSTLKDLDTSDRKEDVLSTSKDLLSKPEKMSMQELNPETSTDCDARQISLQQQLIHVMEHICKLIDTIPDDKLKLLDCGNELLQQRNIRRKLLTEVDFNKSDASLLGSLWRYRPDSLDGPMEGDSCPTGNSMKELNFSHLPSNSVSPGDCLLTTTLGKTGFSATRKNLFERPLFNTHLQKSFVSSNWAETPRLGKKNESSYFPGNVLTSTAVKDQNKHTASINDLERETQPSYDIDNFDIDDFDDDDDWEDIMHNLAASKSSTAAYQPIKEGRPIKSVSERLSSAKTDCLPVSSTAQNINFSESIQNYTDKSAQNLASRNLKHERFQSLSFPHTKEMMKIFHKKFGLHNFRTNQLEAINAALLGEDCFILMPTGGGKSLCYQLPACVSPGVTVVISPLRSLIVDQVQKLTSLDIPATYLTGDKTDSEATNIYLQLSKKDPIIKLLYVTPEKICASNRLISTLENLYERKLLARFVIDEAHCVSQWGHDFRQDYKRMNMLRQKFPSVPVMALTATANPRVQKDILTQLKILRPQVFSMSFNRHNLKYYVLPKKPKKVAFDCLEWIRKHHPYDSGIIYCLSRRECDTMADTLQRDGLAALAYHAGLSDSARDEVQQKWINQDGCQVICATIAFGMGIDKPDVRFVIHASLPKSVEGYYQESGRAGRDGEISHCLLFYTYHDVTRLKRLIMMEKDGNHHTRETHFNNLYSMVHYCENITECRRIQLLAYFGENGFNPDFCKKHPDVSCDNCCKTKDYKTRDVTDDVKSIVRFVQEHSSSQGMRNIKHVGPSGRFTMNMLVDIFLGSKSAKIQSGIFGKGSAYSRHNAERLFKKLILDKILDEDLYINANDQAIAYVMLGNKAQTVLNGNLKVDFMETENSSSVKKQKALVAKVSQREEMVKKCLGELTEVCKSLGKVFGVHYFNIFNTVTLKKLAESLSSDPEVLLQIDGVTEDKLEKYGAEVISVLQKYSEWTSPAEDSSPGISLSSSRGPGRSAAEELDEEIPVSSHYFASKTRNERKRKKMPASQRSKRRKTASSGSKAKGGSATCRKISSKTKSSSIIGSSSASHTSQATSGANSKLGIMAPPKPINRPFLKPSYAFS
M-phase phosphoprotein 8 (Homo sapiens), sequence (Q99549 whole entry, looked up): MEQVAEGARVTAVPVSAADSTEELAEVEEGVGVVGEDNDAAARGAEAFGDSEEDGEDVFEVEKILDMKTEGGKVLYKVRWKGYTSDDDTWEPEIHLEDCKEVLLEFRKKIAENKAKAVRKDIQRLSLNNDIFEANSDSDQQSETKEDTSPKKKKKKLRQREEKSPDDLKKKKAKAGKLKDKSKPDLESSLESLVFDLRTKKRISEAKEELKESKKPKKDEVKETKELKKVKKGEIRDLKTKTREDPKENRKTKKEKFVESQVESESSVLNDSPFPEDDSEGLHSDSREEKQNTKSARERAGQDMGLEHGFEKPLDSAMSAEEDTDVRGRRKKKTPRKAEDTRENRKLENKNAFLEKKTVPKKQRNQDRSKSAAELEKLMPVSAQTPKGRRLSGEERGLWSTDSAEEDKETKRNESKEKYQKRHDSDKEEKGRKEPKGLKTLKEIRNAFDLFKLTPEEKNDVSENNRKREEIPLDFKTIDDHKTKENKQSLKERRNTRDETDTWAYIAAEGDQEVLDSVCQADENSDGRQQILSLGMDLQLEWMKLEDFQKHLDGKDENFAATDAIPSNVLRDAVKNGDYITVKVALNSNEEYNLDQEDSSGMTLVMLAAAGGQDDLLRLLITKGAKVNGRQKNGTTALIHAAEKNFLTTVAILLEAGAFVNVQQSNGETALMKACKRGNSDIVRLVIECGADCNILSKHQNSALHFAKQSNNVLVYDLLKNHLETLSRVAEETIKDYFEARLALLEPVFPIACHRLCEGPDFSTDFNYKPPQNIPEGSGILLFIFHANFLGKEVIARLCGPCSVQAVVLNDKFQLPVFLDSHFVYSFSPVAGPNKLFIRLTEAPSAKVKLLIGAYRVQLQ
Thioredoxin reductase 1, cytoplasmic (Rattus norvegicus), sequence (O89049 whole entry, looked up): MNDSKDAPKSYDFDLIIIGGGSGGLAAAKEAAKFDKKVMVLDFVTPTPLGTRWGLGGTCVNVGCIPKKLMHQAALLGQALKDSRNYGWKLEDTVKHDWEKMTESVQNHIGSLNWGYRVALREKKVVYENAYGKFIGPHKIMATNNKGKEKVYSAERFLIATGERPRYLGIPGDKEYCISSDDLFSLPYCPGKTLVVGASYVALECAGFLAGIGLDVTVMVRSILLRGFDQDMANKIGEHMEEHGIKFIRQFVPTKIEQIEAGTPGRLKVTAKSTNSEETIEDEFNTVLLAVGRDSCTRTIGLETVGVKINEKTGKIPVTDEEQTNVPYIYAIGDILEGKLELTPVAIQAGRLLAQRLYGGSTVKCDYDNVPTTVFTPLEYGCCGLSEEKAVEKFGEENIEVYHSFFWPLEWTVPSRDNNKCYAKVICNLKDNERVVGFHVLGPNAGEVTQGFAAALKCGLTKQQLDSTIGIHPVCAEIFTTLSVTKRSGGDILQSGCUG
Ferritin light chain (Equus caballus), sequence (P02791 2-175 limits assumed): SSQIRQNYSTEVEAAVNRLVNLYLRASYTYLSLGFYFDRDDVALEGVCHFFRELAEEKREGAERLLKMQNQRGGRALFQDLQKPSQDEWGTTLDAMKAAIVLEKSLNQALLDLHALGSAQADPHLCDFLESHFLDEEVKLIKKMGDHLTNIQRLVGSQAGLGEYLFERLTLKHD
Flap endonuclease 1 (Homo sapiens), sequence (P39748 whole entry, looked up): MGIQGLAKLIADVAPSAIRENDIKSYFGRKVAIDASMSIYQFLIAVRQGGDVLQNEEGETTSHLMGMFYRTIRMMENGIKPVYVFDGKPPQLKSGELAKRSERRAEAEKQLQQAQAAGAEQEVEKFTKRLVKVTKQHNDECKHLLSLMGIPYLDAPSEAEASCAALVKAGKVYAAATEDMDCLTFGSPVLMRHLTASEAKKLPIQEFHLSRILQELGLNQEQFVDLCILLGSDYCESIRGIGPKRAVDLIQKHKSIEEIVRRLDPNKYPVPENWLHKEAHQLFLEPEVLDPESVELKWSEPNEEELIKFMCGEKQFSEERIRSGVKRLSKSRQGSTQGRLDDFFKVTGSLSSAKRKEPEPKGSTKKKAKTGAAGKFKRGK
Ubiquitin carboxyl-terminal hydrolase 2 (Homo sapiens), sequence (O75604 whole entry, looked up): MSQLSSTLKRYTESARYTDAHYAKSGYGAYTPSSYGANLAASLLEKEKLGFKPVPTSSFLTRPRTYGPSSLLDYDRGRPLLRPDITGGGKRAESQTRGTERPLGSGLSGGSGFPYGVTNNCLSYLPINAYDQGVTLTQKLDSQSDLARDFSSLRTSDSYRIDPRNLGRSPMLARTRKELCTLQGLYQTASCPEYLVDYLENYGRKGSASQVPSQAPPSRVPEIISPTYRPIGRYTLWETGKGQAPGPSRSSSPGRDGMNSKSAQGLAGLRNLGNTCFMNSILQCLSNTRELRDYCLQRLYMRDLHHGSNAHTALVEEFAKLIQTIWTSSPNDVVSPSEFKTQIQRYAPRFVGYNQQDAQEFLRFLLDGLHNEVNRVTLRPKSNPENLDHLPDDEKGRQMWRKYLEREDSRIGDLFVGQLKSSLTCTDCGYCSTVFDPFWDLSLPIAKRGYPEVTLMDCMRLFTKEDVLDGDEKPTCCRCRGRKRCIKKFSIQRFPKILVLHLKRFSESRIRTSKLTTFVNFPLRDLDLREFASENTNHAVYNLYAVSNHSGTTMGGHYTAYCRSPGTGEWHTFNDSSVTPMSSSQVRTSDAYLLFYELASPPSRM

Regarding `Cc1ccc(=O)n(-c2ccccc2)c1`, the compound was classed as inactive in test [1], in test [2], in test [7] and in [8]. Further, the Potency entry in test [3], in test [4], in [5], in [6], in [9] and in test [10] was “inactive” each time. Further, the Potency result in test [11], in [12] and in [13] was “inactive” in each case.
Take `NC(=O)N1c2ccccc2C=Cc2ccccc21`: the compound was called inactive in [1], in test [2], in test [7], in [8], in test [15] and in [16]. Besides, the Potency entry in test [14], in test [3], in [4], in test [5], in [6] and in [9] was “inactive” each time. Also, the Potency entry in test [10], in test [11], in [12] and in [13] was “inactive” each time.
Take `O=C(O)CN(CCN(CC(=O)O)CC(=O)O)CCN(CC(=O)O)CC(=O)O`: the compound was classed as inactive in test [1], in test [2], in test [7], in [8] and in [15]. Besides, the Potency entry in [3], in test [4], in test [5], in [6], in [17] and in [9] was “inactive” each time. In addition, the Potency result in test [18], in [11] and in [12] was “inactive” throughout.
As for `OCCN1CCN(CCCN2c3ccccc3C=Cc3ccccc32)CC1`, the call in test [1], in test [2], in test [7], in [8] and in test [15] was inactive. Moreover, the Potency result in [14], in [3], in test [4], in [5], in test [6] and in [17] was “inactive” each time. Also, the Potency result in test [9], in test [11], in [12] and in test [13] was “inactive” each time. Further, in [10], the Potency was 13.1 µM (active).
As to `CC(C)COCC(CN(Cc1ccccc1)c1ccccc1)N1CCCC1` (stereo not given), the call in test [1], in test [2], in [7], in [8], in test [15] and in test [16] was inactive. The Potency entry in test [14], in test [3], in test [4], in test [5], in test [6] and in test [17] was “inactive” throughout. For the same compound, the Potency result in test [9], in [10], in test [18], in test [11], in test [12] and in test [13] was “inactive” in each case.
`CN(C)CC[C@@H](c1ccc(Br)cc1)c1ccccn1`: the call in test [1], in test [2], in [7], in test [8], in [15] and in [16] was inactive. Further, the Potency entry in test [14], in test [3], in test [4], in test [5], in test [6] and in test [17] was “inactive” throughout. The Potency entry in test [9], in test [10], in test [18], in test [11], in test [12] and in test [13] was “inactive” throughout.

The record behind these values is PubChem BioAssay (NCATS).
